The list is not random: actives were taken first. Their share in the collection is about 7.5%.
KinaseGlo FLuc: Kinase-Glo luciferase inhibition (counter-screen) | Kinase-Glo luciferase, ATP luminescence, 8 min | 200,000 compounds, 0.28% hits | Potency, µM (series often up to 38.3 µM), for inactives: top-dose activity change, negative = inhibition, usual class: inhibitors | Q27757; also: % is scaled to controls: 0 for no effect and ±100 for the full control effect; nearly all actives have a fitted effect of over 60% in size
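Compounds were added to a substrate mix at pH 7.2 (50 mM imidazole, 10 uM ATP, within the enzyme's linear range), followed by Kinase-Glo detection reagent; luminescence was measured after 8 minutes at ambient temperature.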
SMN2 splice enh: SMN2 splice variant enhancement. HEK293 SMN2-luciferase splicing reporter, luminescence, 30-36 h. Potency, µM (titrated, usually from 46.1 µM), for inactives: at the highest dose activity change, positive = activation, hits mostly activators. 210,000 compounds, 2.8% hits. AID 1458; also: % of control where 0% means no effect; nearly all actives have a fitted effect of over 55% in size
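qHTS luciferase splicing reporter: luminescence rises when SMN2 exon 7 is included in transfected HEK293 cells. Compound exposure lasted 30-36 h at 37C, with 4.5 mM final sodium butyrate as control, followed by a ONE-Glo read.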
ELG1 genotoxic: genotoxicity induction in ELG1-luciferase HEK293T cells; HEK293T ELG1-luciferase reporter, luminescence, 16 h; Potency, µM (titrated, usually from 46 µM), for the others: at the top dose activity change, positive = activation, usual class: activators; 330,000 compounds, 1.3% hits; also: % of control where 0% means no effect; nearly all actives have a fitted effect of over 60% in size
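Luminescence read-out: rising ELG1-luciferase signal, reflecting elevated ELG1 protein under genetic stress, flags genotoxic compounds. Cells were treated for 16 hr at 37 °C before ONE-Glo detection.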
NPC1 prom act: activators of NPC1 promoter | Huh7 NPC1 promoter luciferase reporter, 24 h | Potency, µM (doses to about 9.22 µM), for inactives: at the top dose activation, actives largely listed as activators | 320,000 compounds, 2.4% hits; also: % of control where 0% means no effect; nearly all actives have a fitted effect of over 60% in size
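Luminescence read-out of NPC1 promoter-driven luciferase in stably transfected Huh7 cells; compounds delivered in DMSO and left 24 h at 37C, 5% CO2, qHTS titration format.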
Rab9 prom act: activates the Rab9 promoter. Huh7 Rab9 promoter-luciferase reporter, luminescence, 24 h. Potency, µM (doses to about 9.22 µM), without a hit: at the top dose activation, negative = inhibition, usual class: activators. 320,000 compounds, 2.8% hits. AID 485297; also: % of control where 0% means no effect; nearly all actives have a fitted effect of over 60% in size
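Luciferase signal after 10 min detection reagent at ambient indicates Rab9 promoter upregulation; stably transfected Huh7 cells were treated 24 h with compound in DMSO at 37 °C, 5% CO2.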
FLuc modulator: counter-screen for miR-21 project: firefly luciferase inhibitors or activators; purified FLuc, Km substrates, luminescence inhibition; 360,000 compounds, 6.9% hits; Potency, µM (top dose mostly 57.5 µM), for inactives: at the highest dose activity change, negative = inhibition, actives largely listed as inhibitors; P08659; AID 588342;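 also: plate controls were vehicle for no effect and reference inhibitor for full effect; nearly all actives have a fitted effect of over 55% in size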
Target sequence (P08659 whole entry, looked up): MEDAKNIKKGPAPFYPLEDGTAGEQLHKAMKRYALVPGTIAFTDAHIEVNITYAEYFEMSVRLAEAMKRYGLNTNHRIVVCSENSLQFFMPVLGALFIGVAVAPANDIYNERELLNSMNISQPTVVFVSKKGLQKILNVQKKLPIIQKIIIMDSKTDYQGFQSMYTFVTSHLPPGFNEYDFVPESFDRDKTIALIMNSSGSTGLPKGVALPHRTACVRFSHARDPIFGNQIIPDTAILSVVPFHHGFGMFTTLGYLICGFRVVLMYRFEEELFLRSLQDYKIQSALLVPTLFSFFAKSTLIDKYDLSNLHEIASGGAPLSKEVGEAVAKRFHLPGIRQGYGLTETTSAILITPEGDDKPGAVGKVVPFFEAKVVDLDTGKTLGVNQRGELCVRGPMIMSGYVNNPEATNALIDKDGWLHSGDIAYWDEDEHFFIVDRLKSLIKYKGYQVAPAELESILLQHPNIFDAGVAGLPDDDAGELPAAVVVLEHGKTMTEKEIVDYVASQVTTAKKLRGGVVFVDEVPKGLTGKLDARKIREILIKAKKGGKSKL
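Biochemical qHTS of compounds, final roughly 60 µM downward over six points, against 10 nM purified firefly luciferase using Km concentrations of substrates (10 uM D-luciferin, 10 uM ATP) in Tris acetate pH 7.5 buffer; luminescence output.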
* hit, by the source's call; u = inconclusive; x = no result given; ! = not confirmed by another sample; [ ] = another dose, or the depositor's remark. Calls follow the shape of the dose curve; as a rule, active = well fitted curve in the direction sought with a large enough effect; inconclusive = small, poorly fitted or top-dose-only effect, or another doubt; inactive = no such curve, though single readings can be large; an effect the other way counts as inactive or inconclusive. Potency is read from the fitted curve at half-maximal effect.

SMILES	KinaseGlo FLuc	SMN2 splice enh	ELG1 genotoxic	NPC1 prom act	Rab9 prom act	FLuc modulator
COCCn1c(C)cc(C(=O)CSc2ncn[nH]2)c1C	3%	5.6µM*	12%	4%	29%	u
Cc1ccccc1OCCCn1c(-c2ccc(Cl)cc2)nc2ccccc2c1=O	x	-7%	x	x	x	-5%
COc1ccc(-c2nc3sc(CCNC(=O)c4ccc(Br)o4)c(C)n3n2)cc1	x	x	x	x	x	11µM*
O=C(N/N=C/c1c(-c2ccccc2)[nH]c2ccccc12)c1cccnc1	4%	u	-2%	1%	15%	3µM*
Cc1ccc(C2(C)NC(=O)N(CC(=O)Nc3ccc(-c4nc5ccc(C)cc5s4)cc3)C2=O)cc1 (stereo not given)	x	x	u	1.8µM*	u	2.4µM*
Cc1ccc(N(Cc2cc3ccccc3[nH]c2=O)C(=O)c2cccc(Cl)c2)cc1	x	7%	x	x	x	-2%
CCN(CC)c1cc2c(cc1F)c(=O)c(S(=O)(=O)c1ccc(OC)cc1)cn2Cc1ccccc1	x	x	x	x	x	-7%
OC[C@H]1O[C@H](OC[C@H]2OC(O)[C@H](O)[C@@H](O)[C@@H]2O)[C@H](O)[C@@H](O)[C@@H]1O (stereo not given in full)	x	x	-9%	10%	1%	0%
Cc1cc(/C=N/n2c(COc3ccccc3C)nc3ccccc3c2=O)c(O)c([N+](=O)[O-])c1	-7%	-97%	12%	5%	1%	24µM*
O=C(O)c1cc(=O)c2ccc(Cl)cc2[nH]1	-1%	21%	x	x	x	x
Cc1noc(C)c1C(=O)Nc1nc2ccc(S(C)(=O)=O)cc2s1	x	x	u	u	u	1.1µM*
CC(C)(C)c1ccc(-c2cc(-c3ccccc3O)[nH]n2)cc1	x	x	0.58µM*	0.32µM*	0.28µM*	0.76µM*
O=C(N/N=C/c1cccs1)c1cccc(NC(=O)c2ccccc2Cl)c1	-2%	1%	1%	10%	8%	24µM*
Cc1ccccc1NC1=NC(C)(C)N=C(N)N1	-7%	0.22µM*	0%	9%	3%	-1%
Cn1ccc2cc(S(=O)(=O)N3CCCN(C(=O)Nc4ccccc4Br)CC3)ccc21	x	x	x	x	x	-10%
CN[C@H](C)C(=O)NC[C@H]1O[C@@H](n2cnc3c(N)ncnc32)[C@H](O)[C@@H]1O	x	x	-2%	x	x	x
CCc1ccc(NC(=O)CSc2ncc(S(=O)(=O)c3cc(C)ccc3C)c(=O)[nH]2)cc1	x	-3%	x	x	x	9.5µM*
COc1ccc(NC(=S)N2CCNC(=O)C2CC(=O)Nc2cccc(Cl)c2C)cc1 (stereo not given)	-3%	18%	0%	-6%	1%	3%
COc1ccc(/C=C/C(=O)Nc2nc(-c3cccs3)ns2)cc1OC	x	x	x	x	x	-2%
CC1(C(=O)N2CC3(CC(c4cccc(NC(=O)COc5ccc(Cl)cc5)c4)=NO3)C[C@@H]2C(N)=O)CC1 (stereo not given in full)	x	x	-6%	3%	0%	21µM*
Cc1cc(O)ccc1Nc1nc2ccccc2nc1Nc1ccc(O)cc1C	-3%	3%	8%	7%	6%	17µM*
C=CCn1c(C)nnc1SCC(=O)Nc1nccs1	x	x	1%	u	0.089µM*	4%
CC(=O)c1ccccc1OCC(=O)Nc1cccc(S(=O)(=O)N2CCCC2)c1	x	x	-2%	7%	-1%	17µM*
CCOC(=O)c1ccc(NC(=O)C2=C(C)Nc3nc(SCc4ccc(Cl)cc4)nn3C2c2ccc(OC)cc2)cc1 (stereo not given)	x	5%	x	x	x	0%
Cc1ccc(C(=O)CSc2nnc3ccccn23)c(C)c1	1%	10µM*	4.6µM*	2µM*	0.79µM*	2.7µM*
SMILES	KinaseGlo FLuc	SMN2 splice enh	ELG1 genotoxic	NPC1 prom act	Rab9 prom act	FLuc modulator
CN(C)S(=O)(=O)c1ccc2nc(NC(=O)c3cccnc3)sc2c1	-1%	14µM*	x	x	x	3.8µM*
CCOc1ccc(C(=O)N2CC(=O)Nc3ccc(C)cc3C2c2ccc(F)cc2)cc1OCC (stereo not given)	x	-4%	x	x	x	5%
O=C(CSc1ccccc1)NC1=NCCS1	x	x	1%	1%	-3%	13µM*
OCCn1c(-c2ccc(F)cc2)csc1=Nc1ccccc1	-2%	-78%	u	10%	-3%	u
Cc1sc(C(=O)Nc2ccc3ccccc3c2)cc1CC(=O)O	-2%	u	15%	u	u	9.5µM*
Cc1cc(C(=O)NCc2ccccc2)c2c(C)nn(-c3cccc(F)c3)c2n1	x	x	x	x	x	-10%
Cc1cc(C)nc(Nc2ccc(O)cc2)n1	x	x	2%	-2%	-7%	-6%
N/C(=N\OC(=O)CCc1ccccc1)c1ccccc1Cl	1%	9%	u	7%	28%	24µM*
O=C(O)c1cccc(-n2cccc2/C=C2/NC(=O)N(c3cccc(Cl)c3)C2=O)c1	x	x	0%	3%	-5%	-7%
CCOC(=O)CSc1nc2ccccc2c(=O)n1NC(=O)c1ccccc1	-2%	16µM*	u	u	3.5µM*	u
O=C(Nc1ccccc1C(=O)O)c1cccc(NC(=O)c2ccccc2Cl)c1	x	x	-2%	4%	10%	19µM*
Nn1c(-c2ccccc2Cl)nnc1-c1ccccc1Cl	-9%	u	u	3.5µM*	4µM*	0.95µM*
C/C(=N\NC(=O)c1cccc(Cl)c1)c1cccc(NC(=O)c2ccco2)c1	0%	8%	-3%	-4%	0%	19µM*
Cc1ccc(Nc2nc(C(=O)NCc3ccco3)cs2)cc1	-4%	-15%	-3%	11%	-2%	24µM*
Cc1ccc(C(=O)Nc2nc3ccc(S(C)(=O)=O)cc3s2)o1	13µM*	4µM*	u	2.8µM*	2.5µM*	3µM*
CC(=O)c1cccc(NC(=O)COc2ccccc2)c1	-1%	-6%	u	12%	-6%	u
COc1cc(/C=N/Nc2nc(=O)[nH]nc2C)ccc1O	x	x	4%	-5%	-1%	u
O=C(/C=C\c1ccccc1[N+](=O)[O-])Nc1ccccc1	-5%	18µM*	u	u	2µM*	11µM*
N/N=C(/Cc1nc2ccccc2[nH]1)c1ccc([N+](=O)[O-])cc1	0%	u	1%	16%	28%	12µM*
O=C(O)C(=O)/C(=C\c1ccsc1)c1ccc2ccccc2n1	x	x	u	18%	21%	u
COc1ccc(CSC2=C(C#N)C(=O)NC3(CCCCC3)S2)cc1	-3%[7.66 µM]	-4%[9.22 µM]	x	x	x	x
COc1ccc(-c2csc(NC(=O)C3CCCO3)n2)cc1 (stereo not given)	1%	3%	u	u	4µM*	21µM*
Cc1cccc(NC(=O)CN(C)S(=O)(=O)c2ccc3c(c2)CCC(=O)N3)c1C	x	3%	x	x	x	0%
CCC(CC)NC(=O)/C=C/c1ccccc1Cl	-11%	u	16%	21%	27%	u
